Our source for the growth values is PubChem BioAssay (NCI).

The panel holds about 83,000 compounds, 20% with a hit somewhere; the sample as a whole holds those more often.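 Each cell line was grown in a 96-well plate and treated with one concentration of compound for 48 hours. Values below 10 were considered active.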 Unmarked numbers belong to inactive results. The source made the active and inactive calls.

This test concerns MCF7 breast. In words: NCI-60 one-dose screen, 48 h (100 = growth as untreated, 0 = no growth, -100 = all killed). Conditions: 10 µM unless noted. On the procedure:
Growth inhibition of the MCF7 human tumor cell line is measured as a screen for anti-cancer activity. Cells are grown in 96 well plates and exposed to the test compound for 48 hours. Compounds are tested at a single concentration, which is 10^-5 M for most compounds. The reported endpoint is percent growth (GI% or GIPRCNT), where numbers from 0 - 100% represent growth inhibition, and numbers from -100% - 0 represent cell death. For example, a value of 40 represents 60% growth inhibition. A value of 0 means no net growth occurred over the course of the experiment. A value of -40 indicates 40% of cells at the beginning of the experiment died by the end of the experiment. A value of -100 means all cells are dead at the end of the experiment.
NCI-60 Human Tumor Cell Lines Screen was performed using the standard one-dose NCI protocol, which is described in more detail at https://dtp.cancer.gov/discovery_development/nci-60/default.htm.
Compounds with GIPRCNT values below 10 were considered active. Activity score was based on GIPRCNT using the following formula: […]
Score is 0 for GIPRCNT values of 100 or above, 50 for GIPRCNT values of 0, and 100 for GIPRCNT values of -100.
As for `c1cnc2c(-c3nc4ccc5[nH]ncc5c4c4c3CCCC4)c[nH]c2c1`, the growth was 9.3% (active).
With `CCOC(=O)C#Cc1c(C(=O)OCC)nnn1Cc1ccc([N+](=O)[O-])cc1` the figure was 6.62% (active).
On to `O=C1/C(=C/c2cn(-c3ccccc3)nc2-c2ccccc2)SC(=S)N1C1CCCCC1`, for which the growth was 86.2%.
For the compound `CCCCn1c(=O)[nH]c(N)c([C@@H]2c3c([nH]c(=O)n(CCCC)c3=O)Oc3ccc4ccccc4c32)c1=O`, the growth is 46%.
For `C=CCN=c1sc2c(n1NC(=O)c1cc3ccc1CCc1ccc(cc1)CC3)C(=O)c1ccccc1C2=O`, the growth is -62.8% (active).
Consider `CC1(C)CC(=O)C2=C(C1)N(c1ccc(OC(F)(F)F)cc1)C(N)=C(C#N)C2c1ccc(Br)cc1F` (stereo not given), for which the growth was 83.3%.
Take `Nc1c(C(=O)Nc2ccccc2C(F)(F)F)sc2nc3c(cc12)CCC3`: the growth is 95.8%.
With `COc1ccccc1N1CCCCC1` the figure was 96.3%; with `Oc1c(Br)cc(Br)c2ccc(Cn3cc(-c4ccc(C(F)(F)F)cc4)nn3)nc12`, 27.9%.
With `N#Cc1nc(-c2ccccc2)oc1S(=O)(=O)N1CCN(c2ccccc2)CC1`, the growth was 51.5%.
With `O=C1/C(=C/c2cccc(F)c2)CN(C(=O)C(Cl)Cl)C/C1=C\c1cccc(F)c1` the figure was -46.7% (active); with `COc1ccc2[nH]c(C(=O)N3CCN(C(=O)OCc4ccc5c(Cl)cc(Cl)c(O)c5n4)CC3)cc2c1`, -55.7% (active).
Then `CCCCCC(/C=N\NC(=S)N/N=C/C(=C/c1ccccc1)CCCCC)=C\c1ccccc1`, with 75.9%; and `O=C1c2c(c3c4ccccc4[nH]c3c3ccc4ccccc4c23)C(=O)N1CCN1CCNCC1`, with 23%.
Regarding `COc1ccc(NC2=C(I)C(=O)c3ncccc3C2=O)cc1`, the growth is -53.5% (active).
In the case of `COc1cc2c(c(OC)c1OC)CCC(c1cccc(NC(=O)c3ccc(Br)cc3)c1)O2` (stereo not given), the growth is 73.2%.
On to `OCCn1cc(-c2nc(-c3c[nH]c4ncccc34)cs2)c2ccccc21`, for which the growth is 32.9%.
Turning to `O=C1C(Cl)=C(Nc2ccc(S(=O)(=O)N3CCOCC3)cc2)C(=O)c2ccccc21`, the growth is 58.9%.
For the compound `CCOC(=O)C1=C(c2ccccc2)N=C2SC=C(c3ccc(Cl)cc3)N2C1c1ccc(Br)cc1` (stereo not given), the growth is 75.2%.
For the compound `CC(=O)N1N=C(c2ccc(Nc3nc(Nc4ccccc4)nc(Nc4ccccc4)n3)cc2)CC1c1ccccc1` (stereo not given), the growth was 67.5%.
As for `O=C(O)CCN1C(=O)/C(=C/C(Cl)=C/c2ccccc2)SC1=S`, the growth is 15.7%.
In the case of `COc1ccc2c(c1)N(CCO)C1=C(C(=O)OC1)C2c1cccc(F)c1` (stereo not given), the growth was 18.1%.
`N=C(N)c1ccc(-c2ccc(-c3ccc(Cl)cc3Cl)s2)cc1`: the growth is -65.4% (active).
Take `OB1OCc2cc(/C=C/c3cccc(C(F)(F)F)c3)ccc21`: the growth was 21.8%.
For `NS(=O)(=O)c1ccccc1NC(=O)Nc1nc2ccccc2s1`, the growth was 82.4%.
Then `O=C(CSc1nnc(-c2cnccn2)n1-c1ccccc1)c1ccc(Cl)cc1`, with 94.1%; and `CS(=O)(=O)Nc1cncc(-c2ccc3ncnc(Nc4cncc(Cl)c4)c3c2)c1`, with 55.6%.
In the case of `O=S(=O)(Nc1cc(Cl)ccc1Cl)c1ccc(-c2cnc(C3CC3)o2)cc1`, the growth is 12.9%.
For `N#Cc1c(-c2ccc(Cl)cc2)nc(NN2C(=O)c3ccccc3C2=O)nc1N1CCOCC1`, the growth is 101%.
As for `Nc1nc2ccccc2c2c(=O)c3cccc(Cl)c3sc12`, the growth is 12.2%.
As to `O=C(Nc1nc2ccc(C(=O)N3CCN(/C=C/c4ccccc4)CC3)cc2s1)c1ccc(NCCc2ccccc2)c([N+](=O)[O-])c1`, the growth is 16%.
Then `COc1ccc(C(=O)C/C(=C\c2ccc(Cl)cc2)C(=O)NCc2ccccc2)cc1`, with 86.1%; and `CCC(C(=O)[C@@H](C)[C@@H](O)[C@H](C)[C@@H]1O[C@@H]([C@@H](CC)C(=O)ONC(=O)c2ccccc2)CC[C@@H]1C)[C@H]1O[C@]2(C=CC(=O)[C@]3(CC[C@@](C)([C@H]4CC[C@](O)(CC)[C@H](C)O4)O3)O2)[C@H](C)C[C@@H]1C` (stereo not given in full), with 3.51% (active).
Turning to `CCCCNCCCCCNc1cc(OC)cc2cccnc12`, the growth is 84.6%.
With `Cc1cn(-c2cc(NC(=O)c3cccc(C#Cc4cccc5[nH]nc(N)c45)c3)cc(C(F)(F)F)c2)cn1` the figure was 34.2%.
In the case of `CSc1nc2ccccc2cc1/C=[N+](\[O-])c1ccccc1`, the growth was 24.9%.
As for `COc1cccc(/C=C2\COc3ccc(O)c(O)c3C2=O)c1`, the growth was 17.6%.
In the case of `COc1ccc(C(C)=O)cc1S(=O)(=O)Nc1c(N)nc(SC)[nH]c1=O`, the growth was 92.9%.
For the compound `Cc1ccc(C[P+](c2ccccc2)(c2ccccc2)c2ccccc2)cc1`, the growth was 10.9%.
With `O=C(COc1ccc(-c2nc3cc(Cl)c(Cl)cc3[nH]2)cc1)N=Nc1c(O)[nH]c2ccc(Cl)cc12` the figure was 25.6%.
